# Test results published in PubChem BioAssay (NCI).
# The panel holds about 83,000 compounds, 20% with a hit somewhere; the sample as a whole holds those more often.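 Testing used 96-well plates and a 48-hour single-concentration exposure. Example: -40 means 40% of the starting cells died.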 Unmarked numbers belong to inactive results. Active and inactive are the calls of the source. The calls were made as follows: active = growth percent below 10; inactive = the rest.
# What was measured:
# Assay in all cases: NCI-60 one-dose screen, 48 h (100 = growth as untreated, 0 = no growth, -100 = all killed)
# Conditions in all cases: 10 µM unless noted
# NCI-H23 lung = test system: NCI-H23 lung
# NCI-H226 lung = test system: NCI-H226 lung
# NCI-H322M lung = test system: NCI-H322M lung
# HOP-62 NSCLC = test system: HOP-62 NSCLC
# NCI-H460 lung = test system: NCI-H460 lung
# HOP-92 NSCLC = test system: HOP-92 NSCLC
# NCI-H522 lung = test system: NCI-H522 lung
# A549/ATCC NSCLC = test system: A549/ATCC NSCLC
# 786-0 renal = test system: 786-0 renal
# COLO 205 colon = test system: COLO 205 colon
# DU-145 prostate = test system: DU-145 prostate
# K-562 leukemia = test system: K-562 leukemia
# MALME-3M melanoma = test system: MALME-3M melanoma
# MDA-MB-231 breast = test system: MDA-MB-231 breast
# RXF 393 renal = test system: RXF 393 renal
# SF-268 CNS = test system: SF-268 CNS
# SF-295 CNS = test system: SF-295 CNS
# SF-539 CNS = test system: SF-539 CNS
# UACC-257 melanoma = test system: UACC-257 melanoma
# M14 melanoma = test system: M14 melanoma
Compound,growth (NCI-H23 lung) [%],growth (NCI-H226 lung),growth (NCI-H322M lung) [%],growth (HOP-62 NSCLC) [%],growth (NCI-H460 lung),growth (HOP-92 NSCLC),growth (NCI-H522 lung),growth (A549/ATCC NSCLC) [%],growth (786-0 renal) [%],growth (COLO 205 colon),growth (DU-145 prostate) [%],growth (K-562 leukemia),growth (MALME-3M melanoma),growth (MDA-MB-231 breast),growth (RXF 393 renal),growth (SF-268 CNS) [%],growth (SF-295 CNS),growth (SF-539 CNS),growth (UACC-257 melanoma) [%],growth (M14 melanoma)
COc1ccc(C(Cc2ccccc2)NCCN2CCOCC2)cc1 (stereo not given),100,109%,95.7,93.1,107%,106%,71.1%,97.8,89.4,96.1%,110,101%,86.8%,110%,104%,98,99.4%,99.6%,109,90.6%
CCOC(=O)C1=C(N)Oc2c(sc3c(C)cccc23)C1c1ccc(F)cc1 (stereo not given),20.1,9.65% (active),51.5,36.2,4.3% (active),91.7%,11.8%,20.1,33.4,-1.13% (active),12.1,4.54% (active),52.7%,27.8%,-7.13% (active),38.2,0.881% (active),-1.53% (active),59.2,10.6%
O=C(O)CCC(=O)Nc1nnc(-c2ccccc2)s1,99.7,116%,105,94.2,104%,93.1%,80.1%,102,92.9,108%,105,91.7%,114%,108%,120%,96.4,96.9%,102%,104,102%
CCCCCCCCCCCCCCCCCC1OCC(COC(=O)O[C@]2(CC)C(=O)OCc3c2cc2n(c3=O)Cc3cc4ccccc4nc3-2)O1 (stereo not given in full),75.4,75.4%,101,53,31.4%,92.6%,82.6%,78.5,86.7,79.3%,76,88.4%,101%,93.1%,89.4%,45.7,23.4%,68.1%,95.9,75.3%
Cc1ccc2sc3c(NCCCN)nc4ccccc4c3c(=O)c2c1,79.9,93.5%,69.2,69.1,-54.2% (active),44.8%,59.4%,43.5,76.7,-42.9% (active),15.4,-37.7% (active),104%,-14.6% (active),71.4%,65.1,88%,58%,101,15%
CC(C)n1cnc2c(Nc3cccc(Cl)c3)nc(N[C@H]3CCCC[C@@H]3N)nc21,61.7,68.6%,66.4,42.8,45.7%,26.8%,38.7%,55.7,45.7,26.4%,49.7,35.5%,45.5%,32.6%,53.2%,46.5,76.3%,71.3%,64.1,40.9%
Fc1cc(-c2nnc3n2NC(=Nc2ccc(Cl)cc2)CS3)c(Cl)cc1Cl,79.3,122%,100,73.6,96.5%,-18.6% (active),76.3%,87.5,81.9,95.6%,97.8,51.5%,105%,104%,89.8%,91.7,81.5%,98.6%,92.5,92.4%
Cc1c(C(=O)NCCN2CCOCC2)cn2ncnc(Oc3ccc(NC(=O)Nc4ccc(Cl)c(C(F)(F)F)c4)cc3)c12,13.9,34.2%,73.8,20.5,3.24% (active),7.32% (active),5.61% (active),13.4,12.3,-25.4% (active),42.3,4.96% (active),-4.42% (active),7.21% (active),-26.8% (active),29,-29.3% (active),-2.93% (active),24.3,3.71% (active)
